Screening data: PubChem, National Center for Advancing Translational Sciences (NCATS)
Compounds with a hit are over-represented: about 19% of the library has one in this group of screens.
IL-1B inflam inh: qHTS for Inhibitors of Inflammasome Signaling: IL-1-beta AlphaLISA Primary Screen. THP-1 LPS/ATP IL-1B secretion, AlphaLISA, 16 h; hits give low values. activity change, % at 57.5 µM. 360,000 compounds, 4.7% hits. AID 743279, 2014; in the data active means activity change below about -50%; inconclusive means mostly about -30% to -49%
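Secreted IL-1B measured by AlphaLISA bead assay after 16 h compound exposure of THP-1 cells; compounds (final up to 57.5 uM) added 1 h before LPS (250 ng/mL) and ATP (1.25 mM) stimulation; lower signal means less secretion.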
TDP1 cell noCPT: qHTS for Inhibitors of human tyrosyl-DNA phosphodiesterase 1 (TDP1): qHTS in cells in absence of CPT; Potency, µM (titrated, usually from 46.2 µM), most hits filed as inhibitors; DT40 Tdp1-/- hTDP1 cells, no CPT, ATP luminescence, 48 h; 420,000 compounds, 15% hits; further: nearly all actives have a fitted effect of over 55% in size
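Growth of hTDP1-complemented DT40 Tdp1-knockout cells is measured by ATP luminescence after at least 48 hr compound exposure at 37 °C, with DMSO substituting for the 20 nM CPT used in the parallel screen.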
TDP1 inh: qHTS Assay for Inhibitors of Tyrosyl-DNA Phosphodiesterase (TDP1) | Tyrosyl-DNA phosphodiesterase 1 (Homo sapiens), Q9NUW8 | recombinant TDP1, AlphaScreen DNA substrate cleavage | Potency, µM (top dose mostly 130 µM), most hits filed as inhibitors | 350,000 compounds, 0.28% hits | AID 485290, 2010; further: nearly all actives have a fitted effect of over 40% in size
Target sequence (Q9NUW8 whole entry, looked up): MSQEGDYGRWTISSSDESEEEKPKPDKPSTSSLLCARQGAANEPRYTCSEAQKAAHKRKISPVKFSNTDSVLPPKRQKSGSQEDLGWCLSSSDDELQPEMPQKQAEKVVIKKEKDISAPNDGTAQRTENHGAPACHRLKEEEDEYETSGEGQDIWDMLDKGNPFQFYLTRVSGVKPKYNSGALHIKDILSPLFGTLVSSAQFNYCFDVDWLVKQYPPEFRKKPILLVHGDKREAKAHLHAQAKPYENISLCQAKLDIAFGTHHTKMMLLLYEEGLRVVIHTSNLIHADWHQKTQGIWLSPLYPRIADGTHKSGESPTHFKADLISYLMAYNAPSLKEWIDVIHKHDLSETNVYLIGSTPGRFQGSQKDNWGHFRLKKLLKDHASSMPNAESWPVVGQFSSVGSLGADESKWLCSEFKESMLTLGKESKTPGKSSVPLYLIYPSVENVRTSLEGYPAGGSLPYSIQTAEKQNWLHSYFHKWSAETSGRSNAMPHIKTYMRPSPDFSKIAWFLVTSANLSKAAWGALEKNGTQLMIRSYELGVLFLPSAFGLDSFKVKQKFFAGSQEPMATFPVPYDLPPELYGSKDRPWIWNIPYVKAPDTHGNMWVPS
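Enzyme-compound mixtures sat 15 min at room temperature, followed by a 5 min reaction with 15 nM final substrate and 10 min with AlphaScreen beads. Recombinant human Tdp1 was used at 1 nM final.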
TGFb SMAD3 inh: qHTS for Inhibitors of TGF-b; HepG2 CAGA-GFP TGF-b/SMAD3 reporter, GFP fluorescence, 18 h; TGF-beta stimulated, 500 pg/mL final; Potency, µM (titrated, usually from 46.1 µM), most hits filed as inhibitors; 410,000 compounds, 1.2% hits; further: nearly all actives have a fitted effect of over 65% in size
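HEPG2 CAGA-GFP reporter cells (1000/well, DMEM with 1% FBS) received compounds, then recombinant TGF-beta at 500 pg/mL final for 18 hours at 37 degrees C. Per-cell GFP summed per well was normalised to unstimulated and stimulated DMSO controls before curve fitting.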
DT40 TDP1 CPT: qHTS for Inhibitors of human tyrosyl-DNA phosphodiesterase 1 (TDP1): qHTS in cells in presence of CPT; chicken DT40 Tdp1-/-;hTDP1 cells + 20 nM CPT, ATP luminescence, 48 h; Potency, µM (top dose mostly 46.2 µM), actives largely listed as inhibitors; 420,000 compounds, 12% hits; further: nearly all actives have a fitted effect of over 55% in size
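Chicken DT40 Tdp1-/- cells stably complemented with human TDP1 were seeded at 400 cells/well in medium containing 20 nM camptothecin, exposed to pin-transferred compounds, and grown at 37 °C for at least 48 hr. Viability was read as ATP luminescence.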
HepG2 tox: qHTS for Inhibitors of TGF-b: Cytotox Counterscreen; 410,000 compounds, 0.76% hits; HepG2 CAGA-GFP viability, ATP luminescence, 18 h; AID 588856, 2011; Potency, µM (series often up to 46.1 µM), hits mostly cytotoxic
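CellTiter-Glo luminescence gave cytotoxicity after 18 hours at 37 degrees C. The cells were HepG2 CAGA-GFP in 1% FBS DMEM, stimulated with 500 pg/mL TGF-beta after compound addition. %Activity was normalised to no-cell wells (complete cell-killing) and DMSO (no toxicity), and curves were fitted and classified.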
A number is an active result; - = inactive; ? = inconclusive; . = no result shown; [ ] = remark or other dose. Unless noted, the call rests on the fitted dose curve; in most records, active means well fitted curve in the direction sought with a large enough effect; inconclusive means small, poorly fitted or top-dose-only effect, or another doubt; inactive means no such curve, though single readings can be large; an effect the other way counts as inactive or inconclusive.

SMILES	IL-1B inflam inh	TDP1 cell noCPT	TDP1 inh	TGFb SMAD3 inh	DT40 TDP1 CPT	HepG2 tox
COc1ccc(C(=O)Nc2nc3ccccc3[nH]2)cc1	-	23µM	-	-	16µM	-
Cc1ccc(S(=O)(=O)N2CCC(C(=O)N/N=C/c3cccn3C)CC2)cc1	-	-	-	-	-	-
COC(=O)NC(c1ccc2c(c1)OCO2)C(C(=O)OC)C(=O)OC (configuration not stated)	.	.	-	.	.	.
N#Cc1cccc(-c2nc3cnc(N4CCOCC4)nc3n(C[C@H]3CCCO3)c2=O)c1	.	-	.	.	-	.
CCCc1nc(NCc2ccncc2)c2nnn(Cc3ccccc3F)c2n1	-	15µM	-	-	?	-
Cc1cccc(C(=O)N(Cc2nc(-c3ccc(Cl)cc3)no2)C(C)C)c1	.	?	-	?	?	-
Cc1cc2c(=O)c(C(=O)c3ccncc3)cn(CC(=O)Nc3cccc(C)c3C)c2cc1C	.	-	-	-	-	-
Cc1ccccc1C(=O)OCC(=O)Nc1cccc(S(=O)(=O)NC2=NCCC2)c1	-	-	-	-	-	-
O=S1(=O)N[C@@H](Cc2ccccc2)COc2cc(N3CCN(Cc4ccccc4F)CC3)ccc21	-	21µM	.	.	-	.
CN(C(=O)COC(=O)c1cnc(Cl)c(Cl)c1)C1CCS(=O)(=O)C1 (configuration not stated)	-86.0	-	-	-	-	-
CC(=O)N1CCC[C@H]1C(=O)N1CCc2c(cnc(C)c2CNC(=O)/C=C/c2cccs2)C1	.	-	.	.	-[9.04 µM]	.
CCCc1[nH]nc2c1C(c1ccc(OC)cc1OC)C(C#N)=C(N)O2 (configuration not stated)	-	-	-	-	-	-
Cc1ccc(C(=O)N/C(=C\c2cccs2)C(=O)NCCc2c[nH]c3ccccc23)cc1	-63	?	-	?	?	-
CN(C)C(CNc1ncnc2sc3c(c12)CCCC3)c1ccco1 (configuration not stated)	-	23µM	-	?	?	-
NS(=O)(=O)c1ccc(CCNC(=O)Cc2ccc(S(=O)(=O)N3CCOCC3)s2)cc1	-	-	-	-	-	-
CCN(CC)S(=O)(=O)c1cccc(-c2nnc(-c3ccc(C)cc3)o2)c1	-	-	-	-	?	-
COc1ccc(C(=O)COC(=O)C2CCCN2C(=O)C23CC4CC(CC(C4)C2)C3)cc1 (configuration not stated)	-	-	-	?	23µM	-
NC(=O)c1ccccc1NC(=O)/C=C/c1ccccc1	-	21µM	-	-	?	-
Cc1ccc(CN2CCC[C@]3(N[C@H](c4ccccc4)[C@@H]4C(=O)N(Cc5ccccc5)C(=O)[C@@H]43)C2=O)cc1	-	16.4µM	.	-	25.9µM	-
Cc1ccc(-c2nc3sc(CCNC(=O)c4ccco4)c(C)n3n2)cc1	.	18.4µM	-	?	?	-
Cc1ccc2nc(-c3ccncc3)c(Nc3ccc(C(C)C)cc3)n2c1	.	7.3µM	-[12.3 µM]	-	6.5µM	-
O=C1N[C@H]2CC=C[C@H]2Nc2ccccc21	-	16µM	.	-	13µM	-
CCc1ccc(S(=O)(=O)c2nnn3c2nc(N2CCOCC2)c2sccc23)cc1	.	-	-	-	-	-
Cc1ccccc1-c1ccc(CN2C(C)C(=O)N(Cc3cn(Cc4ccco4)nn3)CCS2(=O)=O)cc1 (configuration not stated)	?	?	.	?	?	-
COc1ccc(CNC(=O)C(C#N)c2nc3ccccc3nc2N2CCN(C)CC2)cc1 (configuration not stated)	-52	-	-	-	?	-
SMILES	IL-1B inflam inh	TDP1 cell noCPT	TDP1 inh	TGFb SMAD3 inh	DT40 TDP1 CPT	HepG2 tox
COc1ccc(-n2cc(-c3ccccc3)c3c(N4CCCC(C)C4)ncnc32)cc1 (configuration not stated)	.	10.3µM	-	-	16.4µM	-
O=C(CSCc1ccc(Cl)cc1)N1CCOCC1	-	-	-	-	-	-
CC(/C=N/n1c(COc2ccccc2)n[nH]c1=S)=C\c1ccco1	.	-	-	?	-	-
Cc1ccc2nc(CSc3nc(C)ccc3C#N)[nH]c2c1	?	31.6µM	-	-	17.8µM	-
COc1cccc(NC(=O)c2oc3ccccc3c2NC(=O)c2ccc(C(F)(F)F)cc2)c1	.	?	-	-	?	-
O=C1COc2ccc(S(=O)(=O)N3CCN(c4cccc(C(F)(F)F)c4)CC3)cc2N1	-	-	-	?	-	-
COc1ccc(/C=C\c2onc(C)c2S(=O)(=O)N2CCC(C(=O)Nc3ccc(C)cc3C)CC2)cc1	.	?	-	-	?	-
c1ccc(C2=NNC(=NC3CC3)SC2)cc1	-	18µM	-	-	?	7.1µM
Cc1cccc(CN2C(=O)c3ccccc3S(=O)(=O)c3ccc(C(=O)NC4CCCCC4)cc32)c1	.	-	-	-	-	-
Cc1ccc(S(=O)(=O)Nc2cc3c(cc2C)n(C)c(=O)c(=O)n3C)c(C)c1	.	?	-	.	-	-
